Unmarked numbers belong to inactive results. Inconclusive results are not listed. The source made the active and inactive calls. Unless noted, calls follow the shape of the dose curve; as a rule, active = well fitted curve in the direction sought with a large enough effect in the repeat runs; inconclusive = weak or mixed curves; inactive = no such curve, though single readings can be large; an effect the other way counts as inactive or inconclusive.

Assay [1] in a line: qHTS assay for small molecule agonists of the p53 signaling pathway (AID 651631; calls by dose curve; also: nearly all actives have a fitted effect of over 15% in size). In outline: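 Quantitative high-throughput format: 4,000 p53RE-bla HCT-116 cells/well, 5 h pre-incubation, 16 h compound exposure at 37 °C, 2 h room-temperature substrate step, fluorescence intensity measured.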
For orientation: qHTS replaces the single test concentration by a dilution series.

A short description of assay [2]: qHTS assay for small molecules that induce genotoxicity in human embryonic kidney cells expressing luciferase-tagged ATAD5 (AID 651632). Also: nearly all actives have a fitted effect of over 15% in size. In outline: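 Cells were seeded at 2,000 per well, dosed with compound, and incubated 16 hr at 37C in 5% CO2. Luciferase activity was then quantified after a 30 min room-temperature incubation with Amplite.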
The nature of assay [3]: qHTS assay for small molecule agonists of the p53 signaling pathway - cell viability (AID 651633; calls by dose curve;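 also: p53RE-bla HCT reporter cells with a stable beta-lactamase p53 reporter; nearly all actives have a fitted effect of over 30% in size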). In a few lines:
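p53RE-bla cells, seeded at 4,000 per well and rested 5 h at 37 C/5% CO2, received compounds in DMSO for 16 h at 37 C. CellTiter-Glo was then added, and luminescence was read after 30 min at room temperature to gauge cytotoxicity.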

A short description of assay [4]: qHTS assay for small molecules that induce genotoxicity in human embryonic kidney cells expressing luciferase-tagged ATAD5 - cell viability (AID 651634; calls by dose curve; also: nearly all actives have a fitted effect of over 25% in size). In outline: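 Cells (HEK293T, luciferase-tagged ATAD5) are seeded at 2,000 per well, dosed with compound or DMSO vehicle, and incubated 15.5 hr at 37C and 5% CO2. CellTiter-Fluor is added for 30 min before fluorescence is measured.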

Assay [5] can be described thus: qHTS assay for small molecule disruptors of the mitochondrial membrane potential - cell viability (AID 720634; calls by dose curve;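 also: human HepG2 liver cancer cells; nearly all actives have a fitted effect of over 20% in size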). In outline:
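Cytotoxicity was measured by ATP quantitation in HepG2 wells that had first been treated with compound for 1 hr and stained with m-MPI dye; CellTiter-Glo incubation was 30 min at room temperature.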

Assay [6] is described as follows: qHTS assay for small molecule disruptors of the mitochondrial membrane potential (AID 720635). Also: potency is read from the fitted curve at half-maximal effect. In a few lines:
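HepG2 cells (2,000/well) attached overnight at 37C, then took compound for 1 hr at 37C, 5% CO2. Mito-MPS dye was added for 30 min; fluorescence was read at 490/535 nm (monomers) and 540/590 nm (aggregates).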

Assay [7] can be described thus: qHTS assay to test for compound auto fluorescence at 590 nm (red) in HepG2 cells (AID 720674). In outline: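 Intrinsic compound fluorescence in the red window (Ex/Em 540/590 nm) is measured in attached HepG2 cells exposed for 1 hr, DMSO vehicle as baseline, benchmarked to Rose Bengal sodium.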
Assay [8] in a line: qHTS assay to test for compound auto fluorescence at 535 nm (green) in HepG2 cells (AID 720675).
The nature of assay [9]: qHTS assay to test for compound auto fluorescence at 460 nm (blue) in HEK293 cells (AID 720678). In outline:
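HEK293 cells (2,000 per well, medium with 10% dialyzed FBS) attached for 4-5 hr at 37C, then received compound and stood overnight at 37C, 5% CO2. Blue fluorescence was read at Ex/Em 405/460 nm and expressed relative to triamterene.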

The nature of assay [10]: qHTS assay to test for compound auto fluorescence at 535 nm (green) in HEK293 cells (AID 720680).
The nature of assay [11]: qHTS assay to test for compound auto fluorescence at 460 nm (blue) in HEK293 cell free culture (AID 720681). In outline: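 Test compounds were pinned into cell-free culture medium (DMEM with 10% FBS) and fluorescence was read directly at Ex/Em 405/460 nm. Signals were expressed as fluorescence equivalents of triamterene, with DMSO vehicle as control.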
Assay [12] can be described thus: qHTS assay to test for compound auto fluorescence at 535 nm (green) in HEK293 cell free culture (AID 720682). In outline:
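Measurement is a direct plate read of green fluorescence (485 nm in, 535 nm out) after compound addition to serum-supplemented DMEM lacking cells, with fluorescein used to express intensities.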

The nature of assay [13]: qHTS assay to test for compound auto fluorescence at 590 nm (red) in HEK293 cell free culture (AID 720683). In a few lines: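 Tox21 10K library compounds were pinned into cell-free DMEM with 10% FBS and fluorescence was read at excitation 540 nm. Activity is expressed as Rose Bengal sodium equivalency.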
Assay [14] can be described thus: qHTS assay to test for compound auto fluorescence at 590 nm (red) in HepG2 cell free culture (AID 720684). In a few lines: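 Readout: intrinsic compound fluorescence at 590 nm emission after 540 nm excitation, scaled to Rose Bengal sodium. Matrix was cell-free MEM with 10% FBS; DMSO vehicle wells served as control.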
Assay [15] can be described thus: qHTS assay to test for compound auto fluorescence at 460 nm (blue) in HepG2 cell free culture (AID 720685). In outline: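 Cell-free plates of MEM plus 10% FBS received 23 nL compound or DMSO vehicle; blue-channel (405/460 nm) intensity scored against triamterene as reference fluorophore.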
A short description of assay [16]: qHTS assay to test for compound auto fluorescence at 535 nm (green) in HepG2 cell free culture (AID 720686).
The nature of assay [17]: qHTS assay to test for compound auto fluorescence at 460 nm (blue) in HepG2 cells (AID 720687). In a few lines:
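Cells (2,000/well in MEM with 10% FBS) attached overnight at 37 C, then were exposed to compound or DMSO for 1 hr at 37 C, 5% CO2. Fluorescence read at Ex/Em 405/460 nm, expressed as triamterene-equivalent signal.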

The target in assay [18] is Glucocorticoid receptor (Homo sapiens) (UniProt P04150). Description: qHTS assay to identify small molecule agonists of the glucocorticoid receptor (GR) signaling pathway (AID 720691; active = well fitted activation curve with a large enough effect in the signal ratio in the repeat runs, not every such curve was filed as active; the % refers to the signal ratio). The settings on record: GR-bla HeLa, beta-lactamase reporter ratio, 18 h; activation: at 62.4 µM (top of the series) unless noted. In outline:
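Steps: seed GR-bla HeLa cells, incubate 4 h at 37 C/5% CO2; pin-transfer DMSO-dissolved compounds; incubate 18 h at 37 C; add LiveBLAzer B/G FRET substrate; after 2 h at room temperature, measure fluorescence.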

For assay [19] the target is unchanged. Nature of the assay: qHTS assay to identify small molecule antagonists of the glucocorticoid receptor (GR) signaling pathway (AID 720692; active = well fitted inhibition curve with a large enough effect in the signal ratio in the repeat runs, not every such curve was filed as active; the % refers to the signal ratio). In a few lines: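 Antagonism was scored as loss of dexamethasone-driven (5 nM final) reporter signal in HeLa cells bearing a glucocorticoid response element–beta-lactamase construct, after 18 h compound exposure at 37 C and 2 h FRET substrate loading.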

The nature of assay [20]: qHTS assay to test for compound auto fluorescence at 590 nm (red) in HEK293 cells (AID 720679). In a few lines:
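HEK293 cells (2,000/well, medium with 10% dialyzed FBS) attached for 4-5 hr at 37C, received 23 nL compound and were incubated overnight at 37C, 5% CO2. Red fluorescence was then read at 540/590nm Ex/Em, referenced to Rose Bengal sodium.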

Sequence of Glucocorticoid receptor (Homo sapiens) (P04150 whole entry, looked up): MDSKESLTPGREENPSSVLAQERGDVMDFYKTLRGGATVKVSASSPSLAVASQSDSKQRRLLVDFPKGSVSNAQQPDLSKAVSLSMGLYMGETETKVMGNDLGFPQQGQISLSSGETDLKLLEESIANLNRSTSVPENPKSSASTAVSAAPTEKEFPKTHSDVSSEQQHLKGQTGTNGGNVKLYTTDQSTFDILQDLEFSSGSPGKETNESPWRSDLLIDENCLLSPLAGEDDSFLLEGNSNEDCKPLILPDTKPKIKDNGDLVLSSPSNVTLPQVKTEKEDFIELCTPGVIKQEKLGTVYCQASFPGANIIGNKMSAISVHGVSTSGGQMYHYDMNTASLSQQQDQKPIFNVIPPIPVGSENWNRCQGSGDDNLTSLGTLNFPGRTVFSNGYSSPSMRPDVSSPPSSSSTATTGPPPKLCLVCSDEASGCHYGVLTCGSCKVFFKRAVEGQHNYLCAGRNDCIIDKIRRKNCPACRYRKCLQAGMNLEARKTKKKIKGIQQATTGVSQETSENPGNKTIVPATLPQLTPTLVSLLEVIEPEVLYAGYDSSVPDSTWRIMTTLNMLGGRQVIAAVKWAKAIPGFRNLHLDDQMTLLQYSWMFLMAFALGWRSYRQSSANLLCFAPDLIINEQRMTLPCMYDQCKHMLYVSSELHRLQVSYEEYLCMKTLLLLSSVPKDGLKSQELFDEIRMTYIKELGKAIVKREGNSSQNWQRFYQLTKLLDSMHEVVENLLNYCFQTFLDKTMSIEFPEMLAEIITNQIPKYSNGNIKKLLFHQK

On to `CC1OC(=O)C(C)OC1=O` (configuration not stated), for which the Potency result in [1], in assay [2], in assay [3], in [4], in assay [5] and in assay [6] was “inactive” throughout. Moreover, the Potency result in assay [7], in assay [8], in [13], in assay [14], in [16] and in assay [18] was “inactive” throughout. The Potency result in assay [19] is “inactive”. The result in assay [9], in assay [10], in assay [11], in [12], in [15] and in [17] was inactive.
As for `CC(CC=O)c1ccccc1` (configuration not stated), the Potency result in assay [1], in assay [2], in assay [3], in [4], in assay [5] and in assay [7] was “inactive” each time. Further, the Potency entry in assay [8], in [20], in [13], in assay [14] and in [16] was “inactive” each time. Further, the Potency in assay [6] is 54.5 µM (active). Further, the outcome in assay [9], in assay [10], in assay [12], in assay [15] and in assay [17] was inactive.
In the case of `NCc1ccccc1Sc1ccccc1CO`, the Potency result in assay [1], in assay [2], in assay [3], in assay [4], in assay [5] and in [6] was “inactive” throughout. For the same compound, the Potency result in [8], in assay [20], in [13], in [14] and in [16] was “inactive” each time. Moreover, the outcome in assay [9], in assay [10], in [15] and in assay [17] was inactive.
In the case of `CCCCCCCCCCCC(=O)OC[C@@H](O)[C@H]1OC[C@H](OCCO)[C@H]1OCCO`, the Potency entry in [1], in assay [2], in [3], in assay [4], in [5] and in assay [6] was “inactive” in each case. Further, the Potency entry in assay [14] and in assay [16] was “inactive” each time. The outcome in [9], in assay [10], in [11], in [12], in assay [15] and in [17] was inactive.
For `COC(C)(C)CCO`, the Potency result in assay [1], in assay [2], in [3], in assay [4], in assay [5] and in assay [6] was “inactive” throughout. For the same compound, the Potency entry in assay [7], in assay [20], in assay [13], in assay [14], in assay [16] and in assay [18] was “inactive” in each case. The call in [9], in assay [10], in assay [11], in assay [12] and in assay [17] was inactive.
As to `CCCCC/C=C\C/C=C\CCCCCCCC(=O)NC(C)c1ccccc1` (configuration not stated), the Potency result in assay [1], in [2], in assay [3], in assay [4], in [5] and in [6] was “inactive” each time. The Potency result in [7], in [8], in [20], in assay [13], in [14] and in assay [16] was “inactive” each time. In addition, the Potency result in assay [18] was “inactive”. The call in [9], in assay [10], in assay [12], in [15] and in assay [17] was inactive.
In the case of `CCCCCC[C@@H](O)C/C=C\CCCCCCCC(=O)OC`, the Potency result in assay [1], in assay [2], in assay [3], in assay [4], in assay [5] and in assay [7] was “inactive” in each case. The Potency result in [8], in [20], in assay [13], in [14] and in assay [16] was “inactive” throughout. The outcome in assay [9], in [10], in assay [11], in [12], in assay [15] and in [17] was inactive.

These data come from PubChem BioAssay (Tox21).
